Consider seven compounds from PubChem BioAssay (Tox21).

Values joined by “and” are separate entries in the source; they are usually repeats but may differ in a detail not shown here. Equal entries are not always repeated. Inconclusive results are not listed. More than one record can exist for a structure, and the calls need not agree. Active and inactive are the calls of the source. Unless noted, calls follow the shape of the full dose curve.

Test [1] is described as follows: Nuclear factor erythroid 2-related factor 2/antioxidant responsive element (Nrf2/ARE) small molecule agonists: qHTS cell viability counter screen in human keratinocytes (AID 1919968; active = well fitted curve in the direction sought with a large enough effect in the repeat runs; an effect the other way counts as inactive or inconclusive; also: nearly all actives have a fitted effect of over 55% in size; also: potency is read from the fitted curve at half-maximal effect). In outline: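 After a 5 h attachment period, ARE-reporter keratinocytes were dosed with compounds in DMSO and then cultured 23 h at 37 C. Cell viability came from CellTiter-Fluor signal read after a further 1 h.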
On the technique in general: qHTS replaces the single test concentration by a dilution series.

Test [2] can be described thus: Nuclear factor erythroid 2-related factor 2/antioxidant responsive element (Nrf2/ARE) small molecule agonists: luciferase reporter gene qHTS assay in human keratinocytes (AID 1919969). Also: nearly all actives have a fitted effect of over 35% in size.
Test [3] addresses Gonadotropin-releasing hormone receptor (Homo sapiens) (UniProt P30968). The test can be described thus: Human gonadotropin-releasing hormone receptor (GnRHR) small molecule agonists, calcium flux assay in GnRHR-HEK293 cells (AID 1920063). Also: nearly all actives have a fitted effect of over 35% in size. In outline: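 We seeded human GnRHR-expressing HEK293 cells for 18 hours, loaded them with calcium dye for an hour at 37 C, added test compounds, and recorded fluorescence intensity kinetically for three minutes.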
A general note: Calcium assays in cells follow changes in intracellular calcium, usually with a dye or a luminescent sensor.

In test [4] the target is KiSS-1 receptor (Homo sapiens) (UniProt Q969F8). The test can be described thus: Human kisspeptin (KISS1R) small molecule agonists, calcium flux assay in KISS1R-HEK293 cells (AID 1920064; active = well fitted curve in the direction sought with a large enough effect in the repeat runs; an effect the other way counts as inactive or inconclusive). In outline:
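Kinetic calcium assay, 1 s sampling over 3 min at Ex/Em 480/540, in HEK293 cells engineered with human KISS1R; compounds delivered in DMSO after 1 h dye loading.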

Test [5] in a line: G protein-coupled receptor (GPCR) small molecule agonists, calcium flux assay: HEK293 wild type cell line counter screen (AID 1920065). An outline of the steps: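 Calcium-sensitive dye, loaded 1 h at 37 C into cells cultured 18 h, reports compound-evoked calcium release as fluorescence (Ex/Em 480/540), measured over 3 min. Agonist mode; 15-point titrations, triplicate.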
Test [6] in a line: p53 small molecule agonists, cell-based qHTS assay with human liver microsomes (AID 1963577).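 Also: p53 response element beta-lactamase reporter cells with liver microsomes plus NADPH.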 An outline of the steps: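 With metabolic activation: human liver microsomes (0.5 mg/mL final) plus NADPH (0.5 mg/mL final) added alongside compounds to p53RE-bla cells; 16 h 37 C exposure; beta-lactamase read by LiveBLAzer fluorescence.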
Test [7] in a line: p53 small molecule agonists, cell-based qHTS assay with rat liver microsomes (AID 1963578). An outline of the steps:
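Metabolic activation by rat liver microsomes and NADPH, each 0.5 mg/mL final, added right after compounds to p53RE-bla reporter cells (4,000/well, plated 5 h earlier). 16 h at 37 C, then LiveBLAzer substrate for 2 h at room temperature in the dark; fluorescence read-out.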

The nature of test [8]: p53 small molecule agonists, cell-based qHTS assay with human liver microsomes: qHTS cell viability counter screen (AID 1963579). Also: nearly all actives have a fitted effect of over 45% in size. Also: potency is read from the fitted curve at half-maximal effect. An outline of the steps:
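Metabolic activation used human liver microsomes and NADPH, both 0.5 mg/mL final, over 16 hours at 37 C on p53RE-bla cells (4,000/well). Cytotoxicity measured by CellTiter-Glo luminescence, 30 min at room temperature.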

Test [9] can be described thus: p53 small molecule agonists, cell-based qHTS assay with rat liver microsomes: qHTS cell viability counter screen (AID 1963580). Also: nearly all actives have a fitted effect of over 45% in size. Also: potency is read from the fitted curve at half-maximal effect. An outline of the steps:
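Intracellular ATP, by CellTiter-Glo luminescence, defines viability. HCT-116 p53RE-bla cells, 4,000 per well, were compound-treated in the presence of rat liver microsomes and NADPH for 16 h at 37 C.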

Test [10] can be described thus: p53 small molecule agonists, cell-based qHTS assay: qHTS cell viability counter screen (AID 1963581). Also: nearly all actives have a fitted effect of over 45% in size. An outline of the steps:
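Following 5 h attachment, HCT-116 p53RE-bla cells took up compound for 16 h at 37 C; the reporter was read with B/G FRET substrate (2 h RT), and viability then via CellTiter-Glo ATP luminescence.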

Test [11] in a line: p53 small molecule agonists, cell-based qHTS assay (AID 1963582; active = well fitted activation curve with a large enough effect in the signal ratio in the repeat runs, not every such curve was filed as active; the % refers to the signal ratio). An outline of the steps:
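In this cell-based concentration-response screen, a p53 response element drives beta-lactamase; cells received DMSO-borne compounds after 5 h culture and were incubated a further 16 h before FRET substrate development.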

For test [12], the target named is 5-hydroxytryptamine receptor 2A (Homo sapiens) (UniProt P28223). The test can be described thus: 5-hydroxytryptamine receptor 2A (HTR2A) small molecule antagonists, cell-based qHTS assay (AID 1963586). Also: nearly all actives have a fitted effect of over 45% in size. In outline:
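Antagonist-mode intracellular calcium assay: DOI (4 nM) added after 5 min compound pre-incubation at room temperature to dye-loaded HTR2A-CHO cells. Fluorescence followed for 3 min, sampled every second.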

For test [13] the target is unchanged. The test can be described thus: 5-hydroxytryptamine receptor 2A (HTR2A) small molecule agonists, cell-based qHTS assay (AID 1963587). Also: nearly all actives have a fitted effect of over 30% in size. Also: potency is read from the fitted curve at half-maximal effect. An outline of the steps:
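Kinetic calcium-flux fluorescence (2 min, 1 sec intervals) after compound addition in agonist mode. HTR2A-CHO cells were cultured 18 h, then dye-loaded 1 h at 37 C.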

The target in test [14] is Muscarinic acetylcholine receptor M1 (Homo sapiens) (UniProt P11229). The test is described as follows: Cholinergic receptor muscarinic 1 (CHRM1) small molecule antagonists, cell-based qHTS assay (AID 1963588). Also: nearly all actives have a fitted effect of over 40% in size. In outline:
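CHRM1-CHO calcium-flux assay, antagonist mode. Cells were seeded 18 h, dye-loaded 1 h at 37 C and given compound for 5 min at RT, then acetylcholine was added at 50nM. FDSS fluorescence was read 3 min; 15 concentrations, three runs.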

The target is the same in test [15]. The test can be described thus: Cholinergic receptor muscarinic 1 (CHRM1) small molecule agonists, cell-based qHTS assay (AID 1963589). Also: nearly all actives have a fitted effect of over 35% in size. An outline of the steps: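 Measures agonist-induced intracellular calcium rise. Stable human CHRM1 CHO line, 1 h dye load at 37 C, compounds from DMSO, kinetic fluorescence read.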
A short description of test [16]: cAMP Responsive Elements (CRE) small molecule agonists, cell-based qHTS assay (AID 1963590). An outline of the steps:
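A CRE-responsive beta-lactamase reporter in HEK 293T cells was used. Treatment ran 3 h at 37 C; detection used LiveBLAzer B/G FRET substrate for 2 h at room temperature.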

Test [17] concerns the target Beta-2 adrenergic receptor (Homo sapiens) (UniProt P07550). The test is described as follows: Adrenergic beta2 receptor (ADRB2) small molecule antagonists, cell-based qHTS assay (AID 1963592). Also: series mostly up to about 92 µM; nearly all actives have a fitted effect of over 50% in size. An outline of the steps: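 Cells (CHO, stable ADRB2 overexpression) incubated 18-20hr at 37C; compounds added from DMSO; agonist mix (1nM isoproterenol, 100uM IBMX, 25uM Ro-20-1724) added; 0.5hr RT; d2-cAMP and anti-cAMP-cryptate added; 1hr RT; 665/615 nm read.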

The target in test [18] is D(2) dopamine receptor (Homo sapiens) (UniProt P14416). The test is described as follows: Dopamine D2 receptor (DRD2) small molecule agonists, cell-based qHTS assay (AID 1963594). Also: nearly all actives have a fitted effect of over 35% in size. In outline:
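cAMP accumulation in DRD2-HEK293 cells measured by HTRF after 1 h detection; compounds added 10 min before NKH477 (200nM […]) forskolin-analogue stimulation, 30 min at room temperature, with Ro20-1724 present at 0.1 mM final.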

Test [19] shares this target. The test can be described thus: Dopamine D2 receptor (DRD2) small molecule antagonists, cell-based qHTS assay (AID 1963595; active = well fitted inhibition curve with a large enough effect in the signal ratio in the repeat runs, with a control signal flat; the % refers to the signal ratio). An outline of the steps: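 HEK293 cells stably expressing DRD2, preincubated with 0.1 mM Ro20-1724 and compounds 10 min, were stimulated with 200 nM NKH477 plus 12 nM quinpirole for 30 min at room temperature; cAMP measured by HTRF (665/620 nm).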

Test [20] can be described thus: cAMP Responsive Elements (CRE) small molecule antagonists, cell-based qHTS assay (AID 1963591; active = well fitted inhibition curve with a large enough effect in the signal ratio in the repeat runs, not every such curve was filed as active; the % refers to the signal ratio). An outline of the steps:
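HEK293T cells carrying a CRE-driven beta-lactamase reporter receive compound and NKH477 (0.25 uM final) for 3 h. Fluorescence from LiveBLAzer B/G FRET substrate is read after 2 h at room temperature.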

Gonadotropin-releasing hormone receptor (Homo sapiens), sequence (P30968 whole entry, looked up): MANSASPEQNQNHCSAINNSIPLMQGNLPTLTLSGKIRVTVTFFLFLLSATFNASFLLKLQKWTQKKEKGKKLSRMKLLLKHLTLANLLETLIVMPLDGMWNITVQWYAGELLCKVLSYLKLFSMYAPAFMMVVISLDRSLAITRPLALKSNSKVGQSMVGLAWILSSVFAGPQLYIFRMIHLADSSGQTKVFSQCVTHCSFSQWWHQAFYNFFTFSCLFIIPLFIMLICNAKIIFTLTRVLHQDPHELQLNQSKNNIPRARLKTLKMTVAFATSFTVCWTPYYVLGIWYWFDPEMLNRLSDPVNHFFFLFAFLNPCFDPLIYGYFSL
D(2) dopamine receptor (Homo sapiens), sequence (P14416 whole entry, looked up): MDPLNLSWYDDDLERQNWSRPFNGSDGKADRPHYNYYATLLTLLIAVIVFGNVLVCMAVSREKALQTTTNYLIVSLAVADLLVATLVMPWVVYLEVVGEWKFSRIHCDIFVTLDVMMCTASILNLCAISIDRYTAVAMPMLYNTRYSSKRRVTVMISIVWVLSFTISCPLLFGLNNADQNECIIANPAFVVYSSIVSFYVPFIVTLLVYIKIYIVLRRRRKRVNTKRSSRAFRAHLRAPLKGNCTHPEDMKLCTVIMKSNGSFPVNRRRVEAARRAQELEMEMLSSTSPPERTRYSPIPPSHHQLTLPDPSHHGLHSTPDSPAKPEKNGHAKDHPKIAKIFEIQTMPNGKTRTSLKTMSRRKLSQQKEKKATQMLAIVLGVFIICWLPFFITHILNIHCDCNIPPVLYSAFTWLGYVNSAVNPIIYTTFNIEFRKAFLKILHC
Muscarinic acetylcholine receptor M1 (Homo sapiens), sequence (P11229 whole entry, looked up): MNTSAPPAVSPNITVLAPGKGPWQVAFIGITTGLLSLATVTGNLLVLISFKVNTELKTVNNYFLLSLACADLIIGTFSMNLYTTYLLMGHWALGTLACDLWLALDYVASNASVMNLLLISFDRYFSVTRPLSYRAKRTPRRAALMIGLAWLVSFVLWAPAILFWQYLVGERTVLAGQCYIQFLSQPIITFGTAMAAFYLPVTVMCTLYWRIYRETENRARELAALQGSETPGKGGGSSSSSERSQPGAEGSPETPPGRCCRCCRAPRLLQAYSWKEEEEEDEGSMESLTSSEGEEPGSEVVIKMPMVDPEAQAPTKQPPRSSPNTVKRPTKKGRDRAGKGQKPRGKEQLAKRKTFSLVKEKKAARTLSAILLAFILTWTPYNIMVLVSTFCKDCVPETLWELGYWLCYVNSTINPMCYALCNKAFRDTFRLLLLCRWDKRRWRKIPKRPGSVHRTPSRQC
KiSS-1 receptor (Homo sapiens), sequence (Q969F8 whole entry, looked up): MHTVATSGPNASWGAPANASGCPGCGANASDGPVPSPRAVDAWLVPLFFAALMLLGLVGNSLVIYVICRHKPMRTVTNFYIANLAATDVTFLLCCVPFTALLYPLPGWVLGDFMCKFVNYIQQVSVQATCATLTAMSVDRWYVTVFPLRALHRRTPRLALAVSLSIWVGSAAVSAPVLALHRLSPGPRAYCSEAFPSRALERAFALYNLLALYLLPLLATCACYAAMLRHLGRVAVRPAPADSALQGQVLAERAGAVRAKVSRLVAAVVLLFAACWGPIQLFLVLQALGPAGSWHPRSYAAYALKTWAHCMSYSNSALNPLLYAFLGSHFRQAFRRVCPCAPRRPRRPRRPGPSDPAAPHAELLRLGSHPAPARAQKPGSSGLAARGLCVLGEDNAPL
Beta-2 adrenergic receptor (Homo sapiens), sequence (P07550 whole entry, looked up): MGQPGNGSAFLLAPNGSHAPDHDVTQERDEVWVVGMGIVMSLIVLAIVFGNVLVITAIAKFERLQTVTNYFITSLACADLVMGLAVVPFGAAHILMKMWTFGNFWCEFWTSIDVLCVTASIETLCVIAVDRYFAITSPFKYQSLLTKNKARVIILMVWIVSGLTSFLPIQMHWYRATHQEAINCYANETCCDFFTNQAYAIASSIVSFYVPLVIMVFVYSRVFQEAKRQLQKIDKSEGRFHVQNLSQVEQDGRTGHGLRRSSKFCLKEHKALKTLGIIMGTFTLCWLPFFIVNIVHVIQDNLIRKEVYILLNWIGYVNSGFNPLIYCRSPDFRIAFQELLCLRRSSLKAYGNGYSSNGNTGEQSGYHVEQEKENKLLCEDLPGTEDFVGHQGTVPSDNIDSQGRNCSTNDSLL
5-hydroxytryptamine receptor 2A (Homo sapiens), sequence (P28223 whole entry, looked up): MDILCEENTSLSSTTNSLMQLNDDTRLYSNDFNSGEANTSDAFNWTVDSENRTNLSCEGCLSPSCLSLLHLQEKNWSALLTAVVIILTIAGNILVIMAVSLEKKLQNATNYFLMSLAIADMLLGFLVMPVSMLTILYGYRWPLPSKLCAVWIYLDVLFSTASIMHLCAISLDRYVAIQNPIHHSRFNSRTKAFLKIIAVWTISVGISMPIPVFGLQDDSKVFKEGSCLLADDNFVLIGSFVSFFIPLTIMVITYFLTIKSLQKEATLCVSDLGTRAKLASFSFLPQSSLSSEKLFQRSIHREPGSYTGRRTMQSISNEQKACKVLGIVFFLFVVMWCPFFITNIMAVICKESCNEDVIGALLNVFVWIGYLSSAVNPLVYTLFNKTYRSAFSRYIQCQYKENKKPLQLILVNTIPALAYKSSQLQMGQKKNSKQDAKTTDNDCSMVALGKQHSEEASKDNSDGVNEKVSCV

On to `C1COC1`, for which the Potency result in [1], in test [2], in test [3], in test [4], in test [5] and in [6] was “inactive” in each case. Besides, the Potency result in test [7], in [8], in test [9], in test [10], in test [11] and in [12] was “inactive” throughout. In addition, the Potency result in test [13], in [14], in test [15], in test [16], in [17] and in test [18] was “inactive” in each case. Further, in [19], the Potency result was “inactive”.

For the compound `CCOC(C)(C)C`, the Potency result in test [1], in test [2], in test [3], in test [4], in test [5] and in test [6] was “inactive” throughout. Besides, the Potency entry in test [7], in test [8], in [9], in [10], in test [11] and in test [12] was “inactive” in each case. Further, the Potency entry in [13], in test [14], in test [15], in [16], in test [20] and in test [18] was “inactive” throughout. In addition, the Potency entry in test [19] was “inactive”.

As to `CN(C)C(=O)Oc1ccc[n+](C)c1`, the Potency entry in test [1], in test [2], in test [3], in [4], in [5] and in test [6] was “inactive” throughout. The Potency entry in [7], in [8], in test [9], in test [10], in test [11] and in [12] was “inactive” throughout. Also, the Potency result in [13], in test [14], in test [15], in test [16], in [17] and in test [18] was “inactive” throughout.

Take `O=C[O][Al]([O]C=O)[O]C=O`: the Potency result in test [1], in test [2], in test [3], in test [4], in [5] and in test [6] was “inactive” in each case. Further, the Potency result in test [7], in [8], in [9], in test [10], in [11] and in test [12] was “inactive” throughout. For the same compound, the Potency result in test [13], in test [14], in test [15], in [16], in test [18] and in [19] was “inactive” each time.

With `CN(C)C(=S)SC(=S)N(C)C`, the Potency in test [1] is 1.11 µM (active) and 1.09 µM (active); in test [8], 41.8 µM (active) and inactive; in test [9] it was 16.6 µM (active) and 5.76 µM (active); in [13] it was 50.2 µM (active) and inactive. Further, the Potency entry in test [2], in test [3], in test [4], in [5], in [6] and in test [7] was “inactive” throughout. For the same compound, the Potency result in [10], in test [11], in test [12], in test [14], in [15] and in [16] was “inactive” in each case. Also, the Potency result in test [17], in [18] and in test [19] was “inactive” in each case.

For the compound `C=C(C)C(=O)NCCCN(C)C`, the Potency entry in test [1], in test [2], in [3], in test [4], in test [5] and in test [6] was “inactive” throughout. For the same compound, the Potency result in [7], in test [8], in test [9], in test [10], in test [11] and in test [12] was “inactive” in each case. Besides, the Potency result in [13], in test [14], in test [15], in [16], in test [20] and in test [18] was “inactive” in each case. Moreover, the Potency result in [19] is “inactive”.

As for `CCCCCCN`, the Potency entry in test [1], in test [2], in [3], in [4], in [5] and in test [6] was “inactive” in each case. Also, the Potency result in test [7], in [8], in test [9], in [10], in [11] and in test [12] was “inactive” throughout. The Potency entry in test [13], in [14], in test [15], in [16], in [17] and in test [18] was “inactive” in each case. In addition, in test [19], the Potency result was “inactive”.
